# Counter-ions that a name gives are not always drawn. Unmarked numbers belong to inactive results.
# Test system: Plasmodium falciparum NF54/iGP1_RE9H ulg8 stage V gametocytes
# Assay: gametocyte viability (luciferase signal relative to DMSO control) (% of DMSO control); higher = less gametocytocidal activity, active = 50 or less
# Conditions: concentration: 10 µM; exposure time: 72 h
# Method: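 Synchronous P. falciparum NF54/iGP1_RE9H ulg8 mature stage V gametocytes (day 12) were exposed to Cayman Epigenetics Screening Library compounds at 10 µM or 1 µM for 72 h at 37 °C. Viability was read as RE9H luciferase bioluminescence, normalised to DMSO plate controls (100%); 50 µM methylene blue was the positive control.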
row,SMILES,gametocyte viability
1,CN1CCC(=C2c3ccccc3C=Cc3ccccc32)CC1 [Cyproheptadine (hydrochloride hydrate)],86.6
2,CC(C)N(CCCNC(=O)Nc1ccc(C(C)(C)C)cc1)C[C@H]1O[C@@H](n2ccc3c(N)ncnc32)[C@H](O)[C@@H]1O,94.1
3,CC(C)(CNC(=O)c1cccc(-c2noc(C(F)(F)F)n2)c1)c1coc(-c2ccccc2)n1,83.2
4,O=C(NO)c1cccc(C(=O)NCCc2ccccc2)c1,64.6
5,CS(=O)(=O)c1ccc(-c2cnc(NCc3ccco3)n3cnnc23)cc1,91.4
6,CCCC(=O)[O-].[Na+] [Sodium Butyrate],84.7
7,O=C(NCC(=O)N1CCCC1)Nc1ccc2cnccc2c1,93.4
8,Nc1ccccc1NC(=O)c1ccc(CNc2nccc(-c3cccnc3)n2)cc1 [Mocetinostat],88.2
9,CCOC(=O)NCCCC(=O)NCCc1ccccc1,94.3
10,CCCNNC(=O)c1ccc(CNC(=O)/C=C/c2ccccc2)cc1 [HDAC3 Inhibitor],93.8
11,CC1(C)C(=O)NC2=C1C(=O)C(=O)c1ccccc12,85.2
12,COc1nnc2ccc(N3CCC(c4ccc(OCCN5CCN(C)C(=O)[C@H]5C)cc4)CC3)nn12,90.3
13,Cn1cc(C(=O)Nc2ccc3c(c2)OCCO3)c2ccccc2c1=O,79.9
14,C/C(=N\NC(=O)c1cccc(S(=O)(=O)N2CCOCC2)c1)c1cc(Cl)ccc1O,85.8
15,Cc1noc(C)c1-c1ccc(-c2nc3cnccn3c2NC(C)(C)C)cc1,64.8
16,Oc1cc(O)cc(/C=C/c2ccc(Br)cc2)c1 [4'-bromo-Resveratrol],6.07 (active)
17,Cc1[nH]c2ccccc2c1CCNCc1ccc(/C=C/C(=O)NO)cc1 [Panobinostat],61.4
18,O=Nc1ccc(O)c2ncccc12 [5-Nitroso-8-quinolinol],11.5 (active)
19,O=C(NC[C@H](O)CN1CCc2ccccc2C1)c1ccnc(NC2CCC2)c1,79.5
20,O=C(CCCCCCC(=O)Nc1cccnc1)NO [Pyroxamide],63.8

row,SMILES,gametocyte viability
1,CCCCNNC(=O)c1ccc(Br)cc1,56.1
2,CCOC(=O)Nc1cc(-c2ccc(C)c(NS(C)(=O)=O)c2)nn2c(C)nnc12 [Bromosporine],83.1
3,COc1cc2c(NC3CCN(C)CC3)nc(N3CCCN(C)CC3)nc2cc1OCCCN(C)C,84
4,COc1ccccc1C(=O)Nc1cc2c(cc1N1CCNC[C@H]1C)n(C)c(=O)n2C,93.7
5,Nc1nccc2c1ncn2C1C=C(CO)C(O)C1O (stereo not given) [3-Deazaneplanocin A],88.1
6,O=C1C(=Cc2cccnc2)C(=O)c2ccccc21,80.2
7,CCCCCOc1ccc(/C=C\c2cccc(O)c2C(=O)O)cc1,88.4
8,CCCCOc1ccc(CC(=O)NO)cc1 [Bufexamac],94.8
9,CC(C)(C)c1ccc(C(=O)NC(=S)Nc2ccc(N)cc2)cc1 [Tenovin-3],79.2
10,Cc1ccc(NC2=CC(=O)c3sc(C)nc3C2=O)cc1 [Ryuvidine],19.2 (active)
11,O=C(NN=Cc1c(O)ccc2ccccc12)c1ccncc1,65.4
12,COc1cc2c(cc1NS(=O)(=O)c1ccc(Br)cc1C)n(C)c(=O)n2C,86.4
13,COc1cc(Br)c(Nc2nc(-c3c(C)nc4ncccn34)cs2)c(Br)c1,93.6
14,CC(=O)SCC(=O)c1ccc(NS(=O)(=O)c2ccc(OCCCN(C)C)cc2)nc1,85.4
15,Cc1nn(C)cc1CN1CCC(c2ccc(C(=O)Nc3ccccc3N)cc2)CC1,90.2
16,O=C(NO)c1ccc(CC(=O)N(CCO)c2ccccc2)cc1,93.5
17,COc1cc(C#N)ccc1S(=O)(=O)Nc1ccc2c(c1)cc(C)c(=O)n2C,91.4
18,O=C(O)c1ccc(O)c2ncccc12,84.3
19,O=C(O)C(Cc1c[nH]c2ccccc12)N1C(=O)c2ccccc2C1=O (stereo not given),84.3
20,Cc1cc(Nc2ccc(NC(=O)c3ccc(Nc4ccnc5ccccc45)cc3)cc2)nc(N)n1,2.18 (active)

# From the supplement of paper PMC12297408
